# Measurements reported in PubChem BioAssay.
# Active and inactive are the calls of the source.
# Key:
# [1] = system: Plasmodium falciparum Sir2 (PF13_0152, Sir2A); experiment: Plasmodium falciparum Sir2A binding compounds – biochemical, small-molecule microarray, 635 nm fluorescence, primary screen (AID 1098); conditions: fluorescence 635 nm, higher = more signal;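 also: score merges spot fluorescence intensity with its signal-to-noise ratio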
# [2] = probe aDKK1 binding to arrayed compounds – biochemical, biotinylated probe, 635/667 nm fluorescence, primary screen (AID 1099); conditions: small-molecule microarray, higher = more signal;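 also: score merges 667nm spot fluorescence with signal to noise across triplicate slides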
# [3] = probe aCHRDL2 binding to arrayed compounds – biochemical, biotinylated probe, 635/667 nm fluorescence, primary screen (AID 1100); conditions: small-molecule microarray, higher = more signal
# [4] = change in splice reporter luminescence, either direction, cell-based, HEK293, spliceosome inhibition project, primary screen (AID 1101); conditions: HEK293 splicing luciferase reporter, 24 h, higher = more signal, called active from +8 up or from −8 down;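 also: HEK293 cells carrying a splicing-competent luciferase reporter gene; test concentration not given here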
# [5] = target: Fibroblast growth factor 10 (Homo sapiens) (UniProt O15520); experiment: compounds binding fibroblast growth factor 10 – biochemical, small-molecule microarray, 635 nm fluorescence, primary screen (AID 1102); conditions: FGF10 binding, fluorescence 635 nm, higher = more signal
# [6] = system: glycogen synthase kinase-3 (GSK3A per assay name; protocol says GSK3B); experiment: compounds binding glycogen synthase kinase-3 – biochemical, small-molecule microarray, 635 nm fluorescence, GSK3A, primary screen (AID 1103); conditions: fluorescence 635 nm, higher = more signal; also: the record names both GSK3A and GSK3B
# [7] = target: Epidermal growth factor receptor (Homo sapiens) (UniProt P00533); experiment: compounds binding epidermal growth factor receptor – biochemical, small-molecule microarray, 635 nm fluorescence, primary screen (AID 1104); conditions: EGFR binding, higher = more signal;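 also: score merges 667 nm emission intensity with spot signal to noise over triplicate slides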
# [8] = target: Follistatin-related protein 3 (Homo sapiens) (UniProt O95633); experiment: compounds binding follistatin-related protein 3 – biochemical, small-molecule microarray, 635 nm fluorescence, primary screen (AID 1105); conditions: FSTL3 binding, higher = more signal;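 also: score merges emission near 667 nm and signal to noise per printed spot across three slides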
# [9] = target: Dickkopf-related protein 1 (Homo sapiens) (UniProt O94907); experiment: small molecules binding DKK1 protein – biochemical, small-molecule microarray, 635 nm fluorescence scan, primary screen (AID 1106); conditions: higher = more signal;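 also: score merges emission near 667 nm with signal to noise over three replicate slides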
# [10] = system: Inhibin beta A chain (activin A); experiment: small molecules binding activin A – biochemical, small-molecule microarray, 635 nm fluorescence scan, primary screen (AID 1107); conditions: INHBA, higher = more signal;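 also: mouse activin A protein probed at 4.33 µg/mL on printed slides; score merges bound-protein fluorescence near 667 nm with spot signal-to-noise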
# [11] = system: Human papillomavirus type 1a protein E7 (residues 44-93); experiment: small molecules binding HPV E7 44-93 – biochemical, small-molecule microarray, residues 44-93, 635 nm fluorescence, primary screen (AID 1108); conditions: fluorescence 635 nm, higher = more signal;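 also: E7 fragment applied at 1 µg/mL in TBST for 1 h at 4 C; score combines spot fluorescence with its signal to noise ratio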
# [12] = hepatitis C replication reporter changes, two-sided – Huh7 cells, luciferase reporter, HCV replication inhibitor project, primary screen (AID 1109); conditions: Huh7 HCV replicon luciferase reporter, 48 h; higher = more signal;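 also: huh7 hepatoma cells harbouring a luciferase neomycin HCV replicon reporter; luciferase luminescence as measure of HCV replicon replication; test concentration not given here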
# [13] = target: Left-right determination factor 2 (Homo sapiens) (UniProt O00292); experiment: small molecules binding LEFTY2 protein – biochemical, small-molecule microarray, 635 nm fluorescence scan, primary screen (AID 1110); conditions: higher = more signal
# [14] = target: Calmodulin-1 (Homo sapiens) (UniProt P0DP23); experiment: small molecules binding calmodulin-1 with EGTA – biochemical, small-molecule microarray, Cy5-labelled CALM1, profiling panel (AID 1111); conditions: Cy5-CALM1 binding fluorescence, higher = more signal;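 also: labelled calmodulin applied in Tris saline Tween buffer holding calcium plus EGTA and DTT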
# [15] = target: Calmodulin-1 (Homo sapiens) (UniProt P0DP23); experiment: small molecules binding Ca-loaded calmodulin-1 – biochemical, small-molecule microarray, Cy5-labelled CALM1, plus calcium, artefact control for SMM control-protein annotation, profiling panel (AID 1112); conditions: Cy5-CALM1 binding fluorescence, higher = more signal;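 also: score merges spot fluorescence with signal to noise from triplicate slides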
# [16] = probe aWnt5a binding to arrayed compounds – biochemical, biotinylated probe, 635/667 nm fluorescence, primary screen (AID 1113); conditions: small-molecule microarray, higher = more signal;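 also: score merges 667 nm fluorescence intensity with signal-to-noise per printed feature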
# [17] = probe aShh binding to arrayed compounds – biochemical, biotinylated probe, 635/667 nm fluorescence, primary screen (AID 1114); conditions: small-molecule microarray, higher = more signal;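 also: probe is biotin-labelled aShh protein from a stem cell growth factor screen; measures binding of labelled protein to compounds printed on the slide; score merges feature fluorescence at 667 nm with signal-to-noise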
# [18] = probe aNog binding to arrayed compounds – biochemical, biotinylated probe, 635/667 nm fluorescence, primary screen (AID 1115); conditions: small-molecule microarray, higher = more signal;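 also: probe is biotinylated aNog protein used at 0.15 µg/mL for 1 h at 4 C; z-score combines 667 nm fluorescence of each spot with its signal to noise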
# [19] = target: Torsin-1A-interacting protein 1 (Homo sapiens) (UniProt Q5JTV8); experiment: compound microarray binding of lysate hLAP1 – cell lysate, small-molecule microarray, COS7 lysate, 635/667 nm fluorescence, primary screen (AID 1116); conditions: 635 nm fluorescence, higher = more signal
# [20] = target: Alpha-bungarotoxin (Bungarus multicinctus) (UniProt P60615); experiment: compounds binding labelled alpha-BTX control protein – biochemical, small-molecule microarray, Alexa647 label, 635/667 nm fluorescence, artefact control for SMM control protein annotation, profiling panel (AID 1117); conditions: alpha-BTX-A647 binding fluorescence, higher = more signal
# Chain of Alpha-bungarotoxin (Bungarus multicinctus) (P60615 whole entry, looked up): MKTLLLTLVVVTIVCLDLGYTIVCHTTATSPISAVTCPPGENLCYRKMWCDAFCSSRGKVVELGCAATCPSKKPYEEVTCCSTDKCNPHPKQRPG
# Chain of Follistatin-related protein 3 (Homo sapiens) (O95633 whole entry, looked up): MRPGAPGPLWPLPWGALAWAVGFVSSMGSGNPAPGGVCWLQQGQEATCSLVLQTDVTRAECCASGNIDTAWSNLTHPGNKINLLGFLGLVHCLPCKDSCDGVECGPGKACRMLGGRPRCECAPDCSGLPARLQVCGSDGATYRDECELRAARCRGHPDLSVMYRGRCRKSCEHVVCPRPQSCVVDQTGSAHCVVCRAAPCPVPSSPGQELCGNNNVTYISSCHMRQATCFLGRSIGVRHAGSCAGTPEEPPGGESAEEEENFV
# Chain of Left-right determination factor 2 (Homo sapiens) (O00292 whole entry, looked up): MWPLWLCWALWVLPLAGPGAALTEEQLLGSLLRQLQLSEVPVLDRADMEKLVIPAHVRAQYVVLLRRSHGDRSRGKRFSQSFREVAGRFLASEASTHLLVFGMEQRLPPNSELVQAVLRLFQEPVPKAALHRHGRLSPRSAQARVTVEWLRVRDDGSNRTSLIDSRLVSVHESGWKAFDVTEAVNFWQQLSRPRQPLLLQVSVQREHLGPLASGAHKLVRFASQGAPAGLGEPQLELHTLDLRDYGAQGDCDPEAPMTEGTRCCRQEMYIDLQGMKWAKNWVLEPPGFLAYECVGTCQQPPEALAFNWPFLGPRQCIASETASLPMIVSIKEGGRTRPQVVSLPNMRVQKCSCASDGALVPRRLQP
# Chain of Dickkopf-related protein 1 (Homo sapiens) (O94907 whole entry, looked up): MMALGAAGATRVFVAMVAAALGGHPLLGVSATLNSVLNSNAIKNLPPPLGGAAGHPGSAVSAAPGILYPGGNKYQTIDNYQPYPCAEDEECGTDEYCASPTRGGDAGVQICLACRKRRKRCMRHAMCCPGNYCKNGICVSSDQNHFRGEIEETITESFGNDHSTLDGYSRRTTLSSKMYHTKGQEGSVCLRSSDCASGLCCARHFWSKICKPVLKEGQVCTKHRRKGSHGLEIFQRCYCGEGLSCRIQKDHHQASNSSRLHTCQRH
# Chain of Fibroblast growth factor 10 (Homo sapiens) (O15520 whole entry, looked up): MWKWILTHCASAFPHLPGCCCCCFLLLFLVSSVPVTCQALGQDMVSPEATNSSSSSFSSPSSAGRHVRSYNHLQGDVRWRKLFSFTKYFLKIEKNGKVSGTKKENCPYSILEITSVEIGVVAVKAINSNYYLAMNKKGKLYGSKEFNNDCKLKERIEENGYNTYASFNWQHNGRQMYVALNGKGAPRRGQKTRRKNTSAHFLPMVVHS
# Chain of Torsin-1A-interacting protein 1 (Homo sapiens) (Q5JTV8 whole entry, looked up): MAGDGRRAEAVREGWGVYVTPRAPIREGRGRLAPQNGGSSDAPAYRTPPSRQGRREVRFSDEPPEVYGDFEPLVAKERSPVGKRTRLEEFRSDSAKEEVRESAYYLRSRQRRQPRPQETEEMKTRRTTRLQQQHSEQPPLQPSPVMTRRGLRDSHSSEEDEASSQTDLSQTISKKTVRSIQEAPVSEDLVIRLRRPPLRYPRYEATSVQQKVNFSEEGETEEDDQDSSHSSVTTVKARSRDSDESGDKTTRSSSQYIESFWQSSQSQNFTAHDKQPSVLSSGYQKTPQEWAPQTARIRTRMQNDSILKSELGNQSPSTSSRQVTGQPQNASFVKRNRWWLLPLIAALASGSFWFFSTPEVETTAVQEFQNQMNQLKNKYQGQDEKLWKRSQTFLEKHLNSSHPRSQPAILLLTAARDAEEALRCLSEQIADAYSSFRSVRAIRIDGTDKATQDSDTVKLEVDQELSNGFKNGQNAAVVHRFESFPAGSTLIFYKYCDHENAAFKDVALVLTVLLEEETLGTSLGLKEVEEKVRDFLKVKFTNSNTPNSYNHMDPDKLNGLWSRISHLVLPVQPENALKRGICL
# Chain of Epidermal growth factor receptor (Homo sapiens) (P00533 whole entry, looked up): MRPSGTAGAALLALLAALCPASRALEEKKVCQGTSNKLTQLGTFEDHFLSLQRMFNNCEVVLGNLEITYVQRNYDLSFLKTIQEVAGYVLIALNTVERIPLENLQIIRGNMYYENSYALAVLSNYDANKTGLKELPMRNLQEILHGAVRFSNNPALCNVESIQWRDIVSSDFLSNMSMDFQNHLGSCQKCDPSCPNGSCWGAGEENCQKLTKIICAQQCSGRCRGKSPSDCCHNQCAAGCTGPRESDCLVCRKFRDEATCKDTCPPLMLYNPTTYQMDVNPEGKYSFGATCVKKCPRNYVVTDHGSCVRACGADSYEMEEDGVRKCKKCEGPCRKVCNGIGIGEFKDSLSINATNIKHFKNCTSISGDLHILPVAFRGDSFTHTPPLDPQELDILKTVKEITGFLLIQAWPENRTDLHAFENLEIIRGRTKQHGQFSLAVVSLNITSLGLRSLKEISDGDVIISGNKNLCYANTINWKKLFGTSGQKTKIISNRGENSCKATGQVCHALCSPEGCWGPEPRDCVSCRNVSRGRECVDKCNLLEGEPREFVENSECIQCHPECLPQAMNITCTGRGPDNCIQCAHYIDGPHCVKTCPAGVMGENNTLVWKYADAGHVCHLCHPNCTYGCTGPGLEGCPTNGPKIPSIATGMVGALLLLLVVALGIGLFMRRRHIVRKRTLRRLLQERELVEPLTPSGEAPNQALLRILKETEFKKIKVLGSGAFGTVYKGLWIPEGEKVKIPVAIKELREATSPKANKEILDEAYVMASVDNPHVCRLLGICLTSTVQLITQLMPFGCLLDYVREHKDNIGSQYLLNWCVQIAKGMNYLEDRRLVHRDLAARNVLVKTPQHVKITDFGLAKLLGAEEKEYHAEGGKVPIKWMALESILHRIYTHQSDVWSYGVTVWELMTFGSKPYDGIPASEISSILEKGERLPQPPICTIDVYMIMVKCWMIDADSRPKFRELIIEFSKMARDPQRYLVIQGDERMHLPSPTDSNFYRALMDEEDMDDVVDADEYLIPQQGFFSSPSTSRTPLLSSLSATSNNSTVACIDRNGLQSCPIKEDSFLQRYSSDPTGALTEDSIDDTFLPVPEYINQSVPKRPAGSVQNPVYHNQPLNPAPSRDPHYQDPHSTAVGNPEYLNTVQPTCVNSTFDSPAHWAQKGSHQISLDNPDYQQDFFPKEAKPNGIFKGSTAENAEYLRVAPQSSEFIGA
Structure (SMILES),composite z-score [1],composite z-score [2],composite z-score [3],z-score [4],composite z-score [5],composite z-score [6],composite z-score [7],composite z-score [8],composite z-score [9],composite z-score [10],composite z-score [11],z-score [12],composite z-score [13],composite z-score [14],composite z-score [15],composite z-score [16],composite z-score [17],composite z-score [18],composite z-score [19],composite z-score [20]
N#Cc1ccc(NN2C(C(O)C3CC=CCC3)C=CC3C(=O)N(c4ccccc4)C(=O)C32)cc1 (stereo not given),0.602,0.417,0.728,1.6 (inactive),1.09,0.79,1.44,1.38,-0.141,1.25,1.48,-0.137,0.0779,0.0301,-0.753,-0.13,0.0639,0.313,0.102,1.17
O=C1C[C@@](C(=O)O)(c2ccc([N+](=O)[O-])cc2)[C@@H](c2ccc(CO)cc2)N1C1CCCCC1,0.869,0.366,0.495,0.185 (inactive),0.869,0.582,0.369,1.1,0.649,0.633,1.45,-1.67,0.245,1.2,0.161,0.0037,0.116,-0.485,0.493,1.07
COCCOC(=O)N1C(=O)[C@@]2(c3cc(C#CCC(C(=O)OC)C(=O)OC)ccc31)[C@H](C(=O)Nc1nc3ccccc3s1)[C@H]1C(=O)O[C@H](c3ccccc3)[C@H](c3ccccc3)N1[C@@H]2c1ccc(OCCO)cc1,0.659,0.0831,0.164,0.0491 (inactive),1.48,1.32,1.03,1,1.04,0.286,0.783,-2.03,1.21,1.34,-0.21,0.0377,0.0043,-0.0242,1.38,0.752
COC(=O)[C@@]1(Cc2ccc(OC)cc2)[C@H]2c3cc(C(=O)N4CCCC4)n(CCn4cc([N+](=O)[O-])nc4C)c3C[C@H]2CN1C(=O)c1ccccc1,1.2,2.46,1.33,0.167 (inactive),0.981,0.456,0.661,0.354,0.559,1.13,0.0832,-0.432,0.277,2.72,1.21,1.19,2.51,3.12,1.98,0.299
C=CCNC(=O)[C@@H]1[C@H]2C(=O)O[C@H](c3ccccc3)[C@H](c3ccccc3)N2[C@H](c2ccc(OCCO)cc2)[C@@]12C(=O)Nc1ccc(C#CC3(O)CCCCCC3)cc12,1.42,0.535,0.65,-1.43 (inactive),0.986,1.22,0.378,0.826,0.371,-0.0995,1.12,-2.43,0.367,0.92,0.0835,-0.0203,-0.278,0.822,0.699,1.35
